# Results: PubChem BioAssay AID743129 (Broad Institute, 2013)
# Results with a measured potency or affinity are listed apart. Active and inactive are the calls of the source.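 How the source made its calls: active means cytotoxic compounds whose fitted half-maximal concentration is at most twice the highest valid tested dose; inconclusive means flat curve with 30 to 70% cell loss, or poor fit; inactive means the rest, including signal rising instead of falling.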
# Experiment: viability loss in HepG2 hepatoma cells – cell-based, ATP luminescence, dry powder, set 2, cytotoxicity control, dose response (AID 743129)
# Conditions: ATP luminescence (CellTiter-Glo), 72 h; series mostly up to 26 µM; activity change, negative = cytotoxicity: at the top concentration
SMILES,"activity change, negative = cytotoxicity",outcome
Fc1ccccc1OCCn1c(=S)[nH]c2ccccc21,-13% (inactive),–
CCOc1ccc(OCCn2c(=S)[nH]c3ccccc32)cc1,-26.2% (inactive),–
Cc1ccccc1OCCn1c(=S)[nH]c2ccccc21,-14.9% (inactive),–
COC(=O)C1=C(C)N(Cc2ccccc2)C(=S)NC1c1ccc(Br)cc1 (stereo not drawn),-2.68% (inactive),–
Fc1cccc2c1[nH]c(=S)n2CCOc1ccccc1,12.8% (inactive),–
Cc1ccc(OCCn2c(C)nc3ccccc32)cc1,15% (inactive),–
Cc1ccc(C(C)C)c(OCCn2c(=S)[nH]c3ccccc32)c1,39.7% (inactive),–
Cc1ccc(OCCn2c(=S)[nH]c3ccccc32)c(C(C)C)c1,–,inactive
CCOC(=O)c1c(-c2ccc(OC)cc2)csc1NC(=O)CN(C)CC(=O)N(C)C,6.85% (inactive),–
COC(=O)C1=C(C)N(Cc2ccc(Cl)cc2)C(=S)NC1c1ccc(Br)cc1 (stereo not drawn),-1.77% (inactive),–
CCOC(=O)c1c(-c2ccc(F)cc2)csc1NC(=O)CN1CCN(C)CC1,21.1% (inactive),–
S=c1[nH]c2ccccc2n1CCOc1ccccc1,-11.9% (inactive),–
Cc1ccc(OCCn2c(=S)[nH]c3ccccc32)cc1,-23.9% (inactive),–
c1ccc(OCCn2cnc3ccccc32)cc1,-27.1% (inactive),–
S=c1[nH]c2cccc(Cl)c2n1CCOc1ccccc1,-3.38% (inactive),–
S=c1[nH]c2ccccc2n1CCOc1ccc(Cl)cc1,-7.15% (inactive),–
Cc1ccc2c(c1)[nH]c(=S)n2CCOc1ccccc1,29.2% (inactive),–
Cc1cccc(OCCn2c(=S)[nH]c3cc(C(F)(F)F)ccc32)c1,-10.2% (inactive),–
CCOC(=O)c1c(-c2ccc(F)cc2)csc1NC(=O)CN1CCN(CC)CC1,-0.94% (inactive),–
COC(=O)C1=C(C)N(Cc2ccc(Br)cc2)C(=S)NC1c1ccc(OC)cc1 (stereo not drawn),-26.8% (inactive),–
COC(=O)C1=C(C)N(Cc2ccc(Br)cc2)C(=S)NC1c1ccc(F)cc1 (stereo not drawn),0.837% (inactive),–
Cc1ccc(OCCn2cnc3ccccc32)cc1,-2.07% (inactive),–
O=c1[nH]c2ccccc2n1CCOc1ccccc1,–,inactive
